Source: PubChem (several laboratories)
Most compounds without a hit are left out; they make up all but 3.8% or so of the library.
MPTP block: inhibitors of mitochondrial permeability transition pore | isolated mouse mitochondria, Ca2+ swelling absorbance, 30 min | inhibition, % at 10 µM | actives 1.4% (n = 360,000) | AID 602449;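 active means inhibition of 50% or more, scaled per plate between neutral and stimulator controls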
aDG glyco act: alpha-DG glycosylation activation; Pro5-aDG cells, alpha-DG glycosylation AlphaScreen (IIH6); 0% Pro5, 100% B10-LARGE cell signal; activation, % at 10 µM; actives 0.22% (n = 360,000); AID 624168;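 active means activation of at least 8% versus controls, or a plate z-score of at least 8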;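 further: Pro5 are CHO cells carrying HIG-tagged alpha-DG that lacks glycosylation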
Mot1-301 SUMO: SUMOylation pathway inhibition by Mot1-301 growth rescue | S. cerevisiae Mot1-301 growth rescue, ATP luminescence, 38.5C; percent above DMSO median, 100 means doubled | growth rescue, % at 18.8 µM | actives 1% (n = 320,000) | AID 2716;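 active means every valid replicate shows activation above 250% relative to neutral control wells; inactive means the rest, any valid replicate at or below 250%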
Cardio protect: modulators protecting cardiomyocytes from myocardial damage; H9c2 cardiomyocytes, H2O2 injury protection, ATPLite, 2 h; protection from H2O2 cell death, % at 20 µM; actives 0.63% (n = 360,000);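 active means compounds giving at least 50% protection of heart cells from peroxide-induced death in the single-dose screen, raw or plate-pattern-corrected value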
Yeast superoxide: caloric restriction mimetics inhibiting age-related superoxide in yeast. S. cerevisiae aged cells, superoxide DHE fluorescence; hits give low values. superoxide response (% of plate mean), % at 10 µM. actives 0.18% (n = 330,000);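 active means superoxide response under a set limit, about three screen SD below normal, cut at about 65% in these data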;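 further: yeast aged for seven days with compound at 30 °C before DHE staining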
FAS-TE inh: FAS thioesterase (human) inhibition; inhibition, % at 15 µM; P49327; actives 0.67% (n = 360,000); recombinant FAS-TE, OMFH fluorogenic substrate, fluorescence endpoint;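 active means compounds whose normalised, plate-corrected inhibition of enzyme fluorescence in the single-dose primary screen is 50% or more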
aDG glyco conf: alpha-DG glycosylation activation, confirmation | shares compounds with aDG glyco act | Pro5-aDG cells, IIH6 AlphaLISA; scaled to LARGE-overexpressing B10 cells as 100% | activation, % at 10 µM (by protocol) | actives 17% (n = 600);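 active means activation of at least 7% in one or more replicates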;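 further: cells exposed to compound for two days before detection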
Large screens that a line does not name were inactive (follow-up assays come after a bar, where shown).

COc1cccc(C(=O)COc2cccc(NC(=O)c3cccc([N+](=O)[O-])c3)c2)c1	none
CC(C)(C)c1ccc(C(=O)Nc2ccc(C(=O)NCc3cccnc3)cc2)cc1	aDG glyco act 2.3 | aDG glyco conf 4.5
CCCOc1ccc(C(=O)N(CC(C)C)c2c(N)n(Cc3ccccc3)c(=O)[nH]c2=O)cc1	aDG glyco act 5.7 | aDG glyco conf inactive
Clc1cccc(-c2nc3c4ccccc4ccn3c2CC2CCCCC2)c1	aDG glyco act 11 (no result: Mot1-301 SUMO, Yeast superoxide) | aDG glyco conf inactive
CCCCCOc1ccc(/C(C)=N/NC2=NCCN2)cc1	aDG glyco act 1.6 | aDG glyco conf 8.6
CC1(C)CC(=O)C=C(c2ccccc2-c2ccc(S(C)(=O)=O)cc2)C1=O	aDG glyco act 5.6 (no result: Mot1-301 SUMO, Yeast superoxide) | aDG glyco conf inactive
Cc1ccc(C)c(C(O)c2ncc(-c3ccc(Cl)cc3)[nH]2)c1 (stereo not given)	none (no result: Mot1-301 SUMO, Yeast superoxide)
Cc1ccc(-n2c(SCC(N)=O)nnc2-c2ccco2)cc1	aDG glyco act 4.3 | aDG glyco conf inactive
Cc1ccc(S(=O)(=O)N2C[C@]3(O)C[C@@H]4C(=O)N(c5ccccc5)C(=O)[C@@H]4C[C@]3(OC(=O)Nc3c(C)noc3C)C2)cc1	none (no result: Mot1-301 SUMO, Yeast superoxide)
CCc1ccccc1NC(=O)CN1CCN(C(=O)c2cccc(-n3cnnn3)c2)CC1	none
O=C1NC(NS(=O)(=O)c2ccccc2)(C(F)(F)F)C(=O)N1c1cccc(Cl)c1 (stereo not given)	none
Nc1nnc(-c2ccc([N+](=O)[O-])o2)s1	aDG glyco act 7.9 (no result: Mot1-301 SUMO, Yeast superoxide) | aDG glyco conf 4.0
CC1=C(C(=O)N(C(C)C)C(C)C)CC(CC(=O)NC2CCCC2)C(=O)N1Cc1ccc(F)cc1 (stereo not given)	none (no result: Mot1-301 SUMO, Yeast superoxide)
Cc1ccsc1C(=O)N1CCCC(N(C)Cc2ccccc2)C1 (stereo not given)	none
COc1ccc(S(=O)(=O)N2CCOCC2)cc1NC(=O)CCOc1ccc(C(C)(C)C)cc1	none (no result: Mot1-301 SUMO, Yeast superoxide)
COC(=O)[C@@]1(C)[C@H]2C(=O)N(Cc3ccccc3)C(=O)[C@H]2[C@H]2CN=C(SCc3ccc(C#N)cc3)N21	aDG glyco act 5.6 (no result: Mot1-301 SUMO) | aDG glyco conf inactive
C=CCNC(=S)NNC(=O)CCC(O)CCCCC (stereo not given)	aDG glyco act 8.4 | aDG glyco conf inactive
Cc1nc(NCCc2ccc(S(N)(=O)=O)cc2)c2c(C)c(C)sc2n1	aDG glyco act 8.2 | aDG glyco conf inactive
CC1CCCC(NC(=O)COC(=O)c2cccnc2Cl)C1C (stereo not given)	none
COc1ccccc1S(=O)(=O)N(C)C[C@H]1Oc2cc(C#CCC3CCCC3)ccc2S(=O)(=O)N([C@H](C)CO)C[C@H]1C	none (no result: Mot1-301 SUMO, Yeast superoxide)
CCC1CCCCN1CCCNC(=O)c1cn(CC)c2ccc(S(=O)(=O)N3CCc4ccccc4C3)cc2c1=O (stereo not given)	aDG glyco act 9.1 (no result: Mot1-301 SUMO) | aDG glyco conf inactive
